# Laboratory results as given in the supplement of paper PMC8728848.
# Many of the other results were omitted from the sample, so the strongest signals are more common in it than they were.
# B1: PhoSpL (Pholiota squarrosa) (peptide)
# chain: APVPVTKLVCDGDTYKCTAYLDFGDGRWVAQWDTNVFHTG
# Legend:
# Experiment in all cases: glycan array binding signal (z-score within array); higher = stronger binding
# Conditions in all cases: glycan notation: IUPAC condensed, linker removed
# [1] = target: Fuc(a1-2)Gal(b1-4)GlcNAc(b1-6)GalNAc
# Procedure, shortened: (§1)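 Negative Z-scores can be read as non-binding. The Z-score is calculated within each array and then averaged across arrays of one protein sequence at different concentrations or buffers and across linkers. Arrays, 3228 in all, were curated from the Consortium for Functional Glycomics database and kept only where the protein sequence was available.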
# [2] = target: Fuc(a1-2)[Gal(a1-4)]Gal(b1-4)GlcNAc
# Procedure, shortened: as §1
# [3] = target: Fuc(a1-2)[GalNAc(a1-3)]Gal
# Procedure, shortened: as §1
# [4] = target: Fuc(a1-2)[GalNAc(a1-3)]Gal(b1-4)GlcNAc(b1-2)Man
# Procedure, shortened: as §1
# Fuc(a1-3)GlcNAc = target: Fuc(a1-3)GlcNAc
# Procedure, shortened: as §1
# [5] = target: Fuc(a1-3)[Gal(b1-4)]GlcNAc(b1-2)Man
# Procedure, shortened: as §1
# [6] = target: Fuc(a1-3)[Gal(b1-4)]GlcNAc(b1-3)Gal(b1-4)[Fuc(a1-3)]GlcNAc(b1-3)Gal(b1-4)[Fuc(a1-3)]GlcNAc
# Procedure, shortened: as §1
# Gal(a1-2)Gal = target: Gal(a1-2)Gal
# Procedure, shortened: as §1
# Gal(a1-3)Gal(b1-4)Glc = target: Gal(a1-3)Gal(b1-4)Glc
# Procedure, shortened: as §1
# [7] = target: Gal(b1-3)GlcNAc(b1-2)Man(a1-3)[Gal(b1-3)GlcNAc(b1-2)Man(a1-6)]Man(b1-4)GlcNAc(b1-4)[Fuc(a1-6)]GlcNAc
# Procedure, shortened: as §1
# [8] = target: Gal(b1-3)[Fuc(a1-4)]GlcNAc(b1-3)Gal(b1-4)[Fuc(a1-3)]GlcNAc
# Procedure, shortened: as §1
# [9] = target: Gal(b1-4)GlcNAc(b1-2)Man(a1-3)[Gal(b1-4)GlcNAc(b1-2)Man(a1-6)]Man(b1-4)GlcNAc(b1-4)[Fuc(a1-6)]GlcNAc
# Procedure, shortened: as §1
# [10] = target: Gal(b1-4)GlcNAc(b1-2)[Gal(b1-4)GlcNAc(b1-6)]Man(a1-6)[Gal(b1-4)GlcNAc(b1-2)Man(a1-3)]Man(b1-4)GlcNAc(b1-4)[Fuc(a1-6)]GlcNAc
# Procedure, shortened: as §1
# [11] = target: Gal(b1-4)GlcNAc(b1-3)Gal(b1-3)GlcNAc
# Procedure, shortened: as §1
# [12] = target: Gal(b1-4)GlcNAc(b1-3)Gal(b1-4)GlcNAc(b1-2)Man(a1-3)[Gal(b1-4)GlcNAc(b1-3)Gal(b1-4)GlcNAc(b1-2)Man(a1-6)]Man(b1-4)GlcNAc(b1-4)[Fuc(a1-6)]GlcNAc
# Procedure, shortened: as §1
# [13] = target: Gal(b1-4)GlcNAc(b1-3)Gal(b1-4)GlcNAc(b1-3)Gal(b1-4)GlcNAc
# Procedure, shortened: as §1
# [14] = target: Gal(b1-4)GlcNAc(b1-3)Gal(b1-4)GlcNAc(b1-3)Gal(b1-4)GlcNAc(b1-3)Gal(b1-4)GlcNAc(b1-3)Gal(b1-4)GlcNAc(b1-2)Man(a1-3)[Gal(b1-4)GlcNAc(b1-3)Gal(b1-4)GlcNAc(b1-3)Gal(b1-4)GlcNAc(b1-3)Gal(b1-4)GlcNAc(b1-3)Gal(b1-4)GlcNAc(b1-2)Man(a1-6)]Man(b1-4)GlcNAc(b1-4)[Fuc(a1-6)]GlcNAc
# Procedure, shortened: as §1
# [15] = target: Gal(b1-4)GlcNAc(b1-3)GalNAc
# Procedure, shortened: as §1
# Gal(b1-4)GlcNAc6P = target: Gal(b1-4)GlcNAc6P
# Procedure, shortened: as §1
# [16] = target: GalNAc(a1-3)GalNAc(b1-3)Gal(a1-4)Gal(b1-4)GlcNAc
# Procedure, shortened: as §1
# [17] = target: GalNAc(b1-3)Gal(a1-4)Gal(b1-4)GlcNAc
# Procedure, shortened: as §1
# [18] = target: GalNAc(b1-4)GlcNAc(b1-2)Man(a1-3)[GalNAc(b1-4)GlcNAc(b1-2)Man(a1-6)]Man(b1-4)GlcNAc(b1-4)GlcNAc
# Procedure, shortened: as §1
# [19] = target: GlcA3S(b1-3)Gal(b1-4)GlcNAc(b1-2)Man
# Procedure, shortened: as §1
# [20] = target: GlcNAc(a1-4)Gal(b1-3)GlcNAc
# Procedure, shortened: as §1
# [21] = target: GlcNAc(b1-2)Man(a1-3)[GlcNAc(b1-2)Man(a1-6)]Man(b1-4)GlcNAc(b1-4)GlcNAc
# Procedure, shortened: as §1
# [22] = target: GlcNAc(b1-2)Man(a1-3)[GlcNAc(b1-2)Man(a1-6)]Man(b1-4)GlcNAc(b1-4)[Fuc(a1-6)]GlcNAc
# Procedure, shortened: as §1
# [23] = target: GlcNAc(b1-2)[GlcNAc(b1-4)]Man(a1-3)[GlcNAc(b1-4)][GlcNAc(b1-2)Man(a1-6)]Man(b1-4)GlcNAc(b1-4)GlcNAc
# Procedure, shortened: as §1
# [24] = target: GlcNAc(b1-2)[GlcNAc(b1-6)]Man(a1-6)[GlcNAc(b1-2)Man(a1-3)]Man(b1-4)GlcNAc(b1-4)[Fuc(a1-6)]GlcNAc
# Procedure, shortened: as §1
# [25] = target: GlcNAc(b1-3)Gal(b1-4)GlcNAc(b1-2)Man(a1-3)[GlcNAc(b1-3)Gal(b1-4)GlcNAc(b1-2)Man(a1-6)]Man(b1-4)GlcNAc(b1-4)[Fuc(a1-6)]GlcNAc
# Procedure, shortened: as §1
# [26] = target: GlcNAc(b1-3)Gal(b1-4)GlcNAc(b1-3)Gal(b1-4)GlcNAc(b1-2)Man(a1-3)[GlcNAc(b1-3)Gal(b1-4)GlcNAc(b1-3)Gal(b1-4)GlcNAc(b1-2)Man(a1-6)]Man(b1-4)GlcNAc(b1-4)[Fuc(a1-6)]GlcNAc
# Procedure, shortened: as §1
# [27] = target: Man(a1-3)[Man(a1-6)]Man(b1-4)GlcNAc(b1-4)[Fuc(a1-6)]GlcNAc
# Procedure, shortened: as §1
# MurNAc(b1-4)GlcNAc = target: MurNAc(b1-4)GlcNAc
# Procedure, shortened: as §1
# [28] = target: Neu5Ac(a2-3)Gal(b1-3)GalNAc(b1-4)[Neu5Ac(a2-3)]Gal(b1-4)Glc
# Procedure, shortened: as §1
# [29] = target: Neu5Ac(a2-3)Gal(b1-3)GlcNAc(b1-2)Man(a1-3)[GlcNAc(b1-4)][Neu5Ac(a2-3)Gal(b1-3)GlcNAc(b1-2)Man(a1-6)]Man(b1-4)GlcNAc(b1-4)GlcNAc
# Procedure, shortened: as §1
# [30] = target: Neu5Ac(a2-3)Gal(b1-3)[Fuc(a1-4)]GlcNAc(b1-3)Gal(b1-3)[Fuc(a1-4)]GlcNAc
# Procedure, shortened: as §1
# [31] = target: Neu5Ac(a2-3)Gal(b1-4)GlcNAc(b1-3)Gal(b1-4)GlcNAc(b1-3)GalNAc
# Procedure, shortened: as §1
# [32] = target: Neu5Ac(a2-3)Gal(b1-4)GlcNAc(b1-3)Gal(b1-4)GlcNAc(b1-3)[Neu5Ac(a2-3)Gal(b1-4)GlcNAc(b1-3)Gal(b1-4)GlcNAc(b1-6)]GalNAc
# Procedure, shortened: as §1
# [33] = target: Neu5Ac(a2-3)Gal(b1-4)GlcNAc(b1-6)GalNAc
# Procedure, shortened: as §1
# [34] = target: Neu5Ac(a2-3)Gal(b1-4)GlcNAc(b1-6)[Gal(b1-3)]GalNAc
# Procedure, shortened: as §1
# [35] = target: Neu5Ac(a2-3)Gal(b1-4)GlcNAc(b1-6)[Neu5Ac(a2-3)Gal(b1-3)]GalNAc
# Procedure, shortened: as §1
# [36] = target: Neu5Ac(a2-3)Gal(b1-4)GlcNAc6S
# Procedure, shortened: as §1
# [37] = target: Neu5Ac(a2-6)Gal(b1-4)GlcNAc(b1-2)Man(a1-3)[Neu5Ac(a2-6)Gal(b1-4)GlcNAc(b1-2)Man(a1-6)]Man(b1-4)GlcNAc(b1-4)[Fuc(a1-6)]GlcNAc
# Procedure, shortened: as §1
# [38] = target: Neu5Ac(a2-6)Gal(b1-4)GlcNAc(b1-3)Gal(b1-3)GlcNAc
# Procedure, shortened: as §1
# [39] = target: Neu5Ac(a2-8)Neu5Ac(a2-3)Gal(b1-4)Glc
# Procedure, shortened: as §1
# [40] = target: Neu5Ac(a2-8)Neu5Ac(a2-3)[GalNAc(b1-4)]Gal(b1-4)Glc
# Procedure, shortened: as §1
# [41] = target: Neu5Gc(b2-6)Gal(b1-4)GlcNAc
# Procedure, shortened: as §1
binder,measurement,setting,value
B1,glycan array binding signal (z-score),[1],-0.46
same,glycan array binding signal (z-score),[2],0.637
same,glycan array binding signal (z-score),[3],-0.032
same,glycan array binding signal (z-score),[4],0.067
same,glycan array binding signal (z-score),Fuc(a1-3)GlcNAc,-0.427
same,glycan array binding signal (z-score),[5],-0.336
same,glycan array binding signal (z-score),[6],-0.179
same,glycan array binding signal (z-score),Gal(a1-2)Gal,-0.168
same,glycan array binding signal (z-score),Gal(a1-3)Gal(b1-4)Glc,0.101
same,glycan array binding signal (z-score),[7],6.05
same,glycan array binding signal (z-score),[8],-0.256
same,glycan array binding signal (z-score),[9],13.4
same,glycan array binding signal (z-score),[10],8.42
same,glycan array binding signal (z-score),[11],0.027
same,glycan array binding signal (z-score),[12],1.94
same,glycan array binding signal (z-score),[13],-0.517
same,glycan array binding signal (z-score),[14],0.488
same,glycan array binding signal (z-score),[15],-0.135
same,glycan array binding signal (z-score),Gal(b1-4)GlcNAc6P,-0.747
same,glycan array binding signal (z-score),[16],0.539
same,glycan array binding signal (z-score),[17],0.249
same,glycan array binding signal (z-score),[18],1.41
same,glycan array binding signal (z-score),[19],-0.16
same,glycan array binding signal (z-score),[20],-0.307
same,glycan array binding signal (z-score),[21],-0.238
same,glycan array binding signal (z-score),[22],4.77
same,glycan array binding signal (z-score),[23],-0.113
same,glycan array binding signal (z-score),[24],4.35
same,glycan array binding signal (z-score),[25],2.47
same,glycan array binding signal (z-score),[26],1.44
same,glycan array binding signal (z-score),[27],6.32
same,glycan array binding signal (z-score),MurNAc(b1-4)GlcNAc,-0.337
same,glycan array binding signal (z-score),[28],0.143
same,glycan array binding signal (z-score),[29],-0.151
same,glycan array binding signal (z-score),[30],-0.57
same,glycan array binding signal (z-score),[31],0.1
same,glycan array binding signal (z-score),[32],-0.169
same,glycan array binding signal (z-score),[33],-0.386
same,glycan array binding signal (z-score),[34],0.254
same,glycan array binding signal (z-score),[35],-0.322
same,glycan array binding signal (z-score),[36],0.087
same,glycan array binding signal (z-score),[37],4.01
same,glycan array binding signal (z-score),[38],-0.422
same,glycan array binding signal (z-score),[39],-0.197
same,glycan array binding signal (z-score),[40],-0.373
same,glycan array binding signal (z-score),[41],0.132
